# Results reported in PubChem BioAssay.
# Activity calls are given as the source filed them. Unless noted, no rule for the calls is given here.
# Tests used:
# [1] = compounds binding Alexa647 anti-His antibody – biochemical, small-molecule microarray, 635 nm fluorescence, artefact control for SMM control protein annotation, primary screen (AID 1128); settings: higher = more signal;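 also: score merges feature fluorescence with signal-to-noise for each printed compound spot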
# [2] = system: Human papillomavirus type 1a E7 protein (residues 1-88); test: HPV1a E7 small-molecule binders, primary screen, biochemical, small-molecule microarray, residues 1-88, 635 nm (AID 1129); settings: small-molecule microarray binding, fluorescence 635 nm; higher = more signal
# [3] = target: Focal adhesion kinase 1 (Homo sapiens) (UniProt Q05397); test: PTK2 protein binding on printed compound slides – biochemical, small-molecule microarray, 635/667 nm fluorescence, BSA, DTT, primary screen (AID 1130); settings: 635 nm fluorescence, higher = more signal;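 also: composite of spot emission at 667 nm and signal to noise over triplicate slides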
# [4] = system: Fibrinogen (Alexa647-labelled); test: Alexa647-fibrinogen binding to printed small molecules – biochemical, small-molecule microarray, 635/667 nm fluorescence, artefact control for SMM control-protein annotation, profiling panel (AID 1131); settings: fibrinogen-A647 binding fluorescence, higher = more signal;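 also: z-score merges 667 nm fluorescence with per-spot signal-to-noise over triplicate slides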
# [5] = target: Follistatin (Homo sapiens) (UniProt P19883); test: FST protein binding to printed compounds – biochemical, small-molecule microarray, 635/667 nm fluorescence, primary screen (AID 1132); settings: 635 nm fluorescence, higher = more signal
# [6] = target: Fibroblast growth factor 2 (Homo sapiens) (UniProt P09038); test: basic fibroblast growth factor binding to printed compounds – biochemical, small-molecule microarray, 635/667 nm fluorescence, primary screen (AID 1133); settings: FGF2, fluorescence 635/667, higher = more signal
# [7] = JC-1 mitochondrial potential readout, lung cancer cells – cell-based, A549, JC-1 fluorescence, basal, 24 h, 100 nL, profiling panel (AID 1138); settings: higher = more signal;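 also: A549 lung adenocarcinoma cells under basal conditions with no added stimulus; test concentration not given here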
# [8] = system: Lefty1; test: Lefty1 protein binding to printed compounds – biochemical, small-molecule microarray, 635/667 nm fluorescence, primary screen (AID 1139); settings: fluorescence 635/667, higher = more signal
# [9] = system: wheat germ agglutinin (Triticum aestivum), Alexa647-labelled; test: Alexa647-WGA lectin binding to printed small molecules – biochemical, small-molecule microarray, 635/667 nm fluorescence, artefact control for SMM control-protein annotation, profiling panel (AID 1140); settings: WGA-A647 binding, 635 nm fluorescence, higher = more signal;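 also: score merges 667 nm feature emission with signal to noise over triplicate slides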
# [10] = target: Luciferin 4-monooxygenase (Photinus pyralis) (UniProt P08659); test: inhibition of purified Photinus pyralis luciferase – biochemical, luminescence, purified enzyme, 2006 set, primary screen (AID 1141); settings: purified firefly luciferase, SteadyGlo luminescence, 30 min; higher = more signal, called active from +8 up or from −8 down;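 also: cell-free assay with purified firefly luciferase at 100 ng per well in PBS; test concentration not given here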
# [11] = system: Wnt5a (protein binding on small-molecule microarray); test: small molecules binding Wnt5a protein – biophysical, small-molecule microarray, 635/667 nm fluorescence, primary screen (AID 1142); settings: 635 nm fluorescence, higher = more signal;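 also: fluorescence read at 667 nm with signal to noise per printed feature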
# [12] = ATP-based viability of Huh7 replicon cells – cell-based, CellTiter-Glo luminescence, basal, 48 h, cytotoxicity control for HCV replication inhibitor project, primary screen (AID 1143); settings: higher = more signal, called active from +8 up or from −8 down;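 also: Huh7 hepatoma cells carrying a hepatitis C replication reporter with no stimulus; test concentration not given here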
# [13] = Pseudomonas biofilm growth suppression – PAO1 strain, BacTiter-Glo luminescence, LB-PBS, primary screen (AID 1144); settings: P. aeruginosa PAO1 biofilm, 12 h, higher = more signal
# [14] = basal CRE-LacZ reporter activity in PC12 – cell-based, unstimulated, primary screen (AID 1145); settings: no forskolin, luminescence, 4.5 h, higher = more signal, called active from +8 up or from −8 down
# [15] = forskolin-driven CRE-LacZ activity in PC12 – cell-based, CRE-LacZ reporter, forskolin-stimulated, primary screen (AID 1146); settings: luminescence, 4.5 h, higher = more signal, called active from +8 up or from −8 down;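 also: PC12 cells with 6xCRE LacZ reporter stimulated by forskolin 10 µM; beta-galactosidase reporter signal reflecting CREB driven transcription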
# [16] = target: Streptavidin (Streptomyces avidinii) (UniProt P22629); test: compounds binding control protein streptavidin – biophysical, small-molecule microarray, 635/667 nm fluorescence, artefact control for SMM compound annotation, primary screen (AID 1147); settings: higher = more signal;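 also: signal reflects streptavidin binding to arrayed compounds as a control protein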
# [17] = probe aInhba binding on compound microarray – biochemical, small-molecule microarray, 635/667 nm fluorescence, primary screen (AID 1148); settings: higher = more signal;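 also: score merges 667nm spot fluorescence with signal-to-noise for antibody binding to printed compounds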
# [18] = target: Torsin-1A (Homo sapiens) (UniProt O14656); test: TOR1A wild-type binding on microarray – cell lysate, small-molecule microarray, lysate, 635/667 nm, primary screen (AID 1149); settings: COS7 hTOR1A-WT lysate, 635 nm fluorescence, higher = more signal
# [19] = target: Torsin-1A (Homo sapiens) (UniProt O14656); test: torsin A mutant lysate binding on microarrays – cell lysate, small-molecule microarray, COS7 lysate, 635/667 nm fluorescence, primary screen (AID 1150); settings: COS7 hTOR1A mutant lysate, 635 nm fluorescence, higher = more signal;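 also: score pools 667 nm emission and signal to noise measuring lysate protein binding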
# [20] = system: Sonic hedgehog protein (Shh); test: Sonic hedgehog microarray binding compounds – biochemical, small-molecule microarray, 635/667 nm fluorescence, primary screen (AID 1151); settings: 635 nm fluorescence, higher = more signal;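 also: Shh protein binding to compounds spotted on small-molecule microarray slides; score combines spot fluorescence intensity with signal-to-noise across triplicate slides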
# Sequence of Luciferin 4-monooxygenase (Photinus pyralis) (P08659 whole entry, looked up): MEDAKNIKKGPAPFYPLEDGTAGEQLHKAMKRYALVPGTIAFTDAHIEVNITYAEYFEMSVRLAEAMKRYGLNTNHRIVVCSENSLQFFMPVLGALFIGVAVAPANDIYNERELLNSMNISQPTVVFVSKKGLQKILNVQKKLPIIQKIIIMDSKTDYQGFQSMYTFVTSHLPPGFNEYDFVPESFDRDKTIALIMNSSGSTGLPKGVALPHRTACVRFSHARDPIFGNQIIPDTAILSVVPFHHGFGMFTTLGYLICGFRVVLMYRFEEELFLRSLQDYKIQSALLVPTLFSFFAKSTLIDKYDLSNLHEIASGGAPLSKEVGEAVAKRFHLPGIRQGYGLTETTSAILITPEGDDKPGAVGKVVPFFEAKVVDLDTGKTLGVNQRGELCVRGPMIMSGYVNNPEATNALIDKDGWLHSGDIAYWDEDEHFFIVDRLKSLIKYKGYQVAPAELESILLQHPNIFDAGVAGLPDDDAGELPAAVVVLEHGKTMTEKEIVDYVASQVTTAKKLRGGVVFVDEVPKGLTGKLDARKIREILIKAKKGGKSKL
# Sequence of Streptavidin (Streptomyces avidinii) (P22629 whole entry, looked up): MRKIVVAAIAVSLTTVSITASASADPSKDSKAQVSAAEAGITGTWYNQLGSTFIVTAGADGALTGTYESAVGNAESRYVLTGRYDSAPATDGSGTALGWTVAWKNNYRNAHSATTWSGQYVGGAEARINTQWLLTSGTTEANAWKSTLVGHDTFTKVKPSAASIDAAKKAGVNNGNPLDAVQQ
# Sequence of Follistatin (Homo sapiens) (P19883 whole entry, looked up): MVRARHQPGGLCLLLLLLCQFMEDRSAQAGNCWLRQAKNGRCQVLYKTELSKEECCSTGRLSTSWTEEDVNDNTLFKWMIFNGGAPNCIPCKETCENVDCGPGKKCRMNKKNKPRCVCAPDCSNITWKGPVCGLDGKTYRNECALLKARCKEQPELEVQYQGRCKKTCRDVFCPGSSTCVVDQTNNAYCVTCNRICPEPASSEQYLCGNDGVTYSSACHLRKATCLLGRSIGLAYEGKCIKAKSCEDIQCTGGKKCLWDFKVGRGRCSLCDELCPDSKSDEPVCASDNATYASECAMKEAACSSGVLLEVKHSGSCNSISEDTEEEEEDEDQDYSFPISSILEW
# Sequence of Torsin-1A (Homo sapiens) (O14656 whole entry, looked up): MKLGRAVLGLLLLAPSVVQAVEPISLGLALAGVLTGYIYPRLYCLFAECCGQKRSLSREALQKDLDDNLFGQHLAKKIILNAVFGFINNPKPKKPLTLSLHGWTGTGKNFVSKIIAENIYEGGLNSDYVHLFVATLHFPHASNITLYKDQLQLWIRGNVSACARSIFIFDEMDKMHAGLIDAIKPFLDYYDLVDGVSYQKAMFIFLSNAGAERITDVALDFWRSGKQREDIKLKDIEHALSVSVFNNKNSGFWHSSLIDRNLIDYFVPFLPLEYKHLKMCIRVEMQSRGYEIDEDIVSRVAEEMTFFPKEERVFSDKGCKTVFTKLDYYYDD
# Sequence of Fibroblast growth factor 2 (Homo sapiens) (P09038 whole entry, looked up): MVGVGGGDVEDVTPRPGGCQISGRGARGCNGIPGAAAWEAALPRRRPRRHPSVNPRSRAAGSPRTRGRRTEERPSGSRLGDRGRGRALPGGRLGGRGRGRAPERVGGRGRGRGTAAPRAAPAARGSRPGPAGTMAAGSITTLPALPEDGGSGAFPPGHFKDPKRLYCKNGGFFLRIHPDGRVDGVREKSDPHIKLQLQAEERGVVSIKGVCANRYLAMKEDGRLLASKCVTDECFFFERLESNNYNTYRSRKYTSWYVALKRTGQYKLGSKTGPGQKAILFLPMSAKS
# Sequence of Focal adhesion kinase 1 (Homo sapiens) (Q05397 whole entry, looked up): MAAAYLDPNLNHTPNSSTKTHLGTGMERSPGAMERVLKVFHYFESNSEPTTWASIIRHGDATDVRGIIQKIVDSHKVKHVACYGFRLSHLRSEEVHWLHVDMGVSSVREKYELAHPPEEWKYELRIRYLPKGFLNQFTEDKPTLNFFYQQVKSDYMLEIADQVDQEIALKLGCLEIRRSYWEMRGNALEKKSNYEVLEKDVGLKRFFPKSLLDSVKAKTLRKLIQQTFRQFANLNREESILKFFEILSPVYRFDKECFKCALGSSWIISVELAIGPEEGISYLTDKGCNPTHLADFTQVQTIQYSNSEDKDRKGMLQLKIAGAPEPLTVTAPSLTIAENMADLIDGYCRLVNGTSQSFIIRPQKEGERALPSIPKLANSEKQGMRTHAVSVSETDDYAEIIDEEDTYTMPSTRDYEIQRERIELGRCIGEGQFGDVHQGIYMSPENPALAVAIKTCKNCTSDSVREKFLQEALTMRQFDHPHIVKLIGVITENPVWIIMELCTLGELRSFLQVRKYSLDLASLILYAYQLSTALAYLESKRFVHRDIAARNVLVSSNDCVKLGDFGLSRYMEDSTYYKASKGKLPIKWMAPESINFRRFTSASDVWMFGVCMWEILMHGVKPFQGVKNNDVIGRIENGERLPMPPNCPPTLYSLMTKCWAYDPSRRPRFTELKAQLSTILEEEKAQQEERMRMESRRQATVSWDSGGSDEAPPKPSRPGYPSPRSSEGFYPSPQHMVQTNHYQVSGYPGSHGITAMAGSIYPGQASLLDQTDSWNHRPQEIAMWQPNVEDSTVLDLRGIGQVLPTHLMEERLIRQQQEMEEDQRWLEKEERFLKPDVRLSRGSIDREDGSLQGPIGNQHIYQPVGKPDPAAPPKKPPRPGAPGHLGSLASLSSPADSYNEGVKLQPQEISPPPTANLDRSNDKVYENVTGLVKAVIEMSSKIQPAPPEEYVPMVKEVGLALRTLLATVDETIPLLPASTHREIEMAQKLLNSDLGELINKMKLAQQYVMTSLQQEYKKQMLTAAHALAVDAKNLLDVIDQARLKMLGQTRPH
SMILES,composite z-score [1],composite z-score [2],composite z-score [3],composite z-score [4],composite z-score [5],composite z-score [6],z-score [7],composite z-score [8],composite z-score [9],z-score [10],composite z-score [11],z-score [12],z-score [13],z-score [14],z-score [15],composite z-score [16],composite z-score [17],composite z-score [18],composite z-score [19],composite z-score [20]
COc1ccc([Si](C)(C)[C@@H]2[C@@H](CCO)O[C@]3(C(=O)N(Cc4ccc(N5C(=O)COc6ccccc65)cc4)c4ccccc43)[C@H]2C)cc1,1.58,1.18,0.571,0.814,0.59,0.621,-0.342,0.955,0.978,0.686 (inactive),0.44,-7.31 (inactive),-0.374 (inactive),0.804 (inactive),2.02 (inactive),0.636,0.0261,0.436,0.586,1.57
C=CCC(OC(C)=O)[C@@H]1[C@@H](N(Cc2ccc(-c3cccc(C(F)(F)F)c3)o2)C(=O)Cc2ccc(F)cc2)c2cc(OCCCO)ccc2N1C(=O)Cc1ccc(OC)cc1 (stereo not given in full),-0.775,-2.07,-0.572,-0.0256,0.346,-0.308,0.812,-0.0727,0.114,0.175 (inactive),-0.186,-0.705 (inactive),-1.63 (inactive),0.236 (inactive),0.239 (inactive),-1.07,-0.183,-2.21,-0.945,0.392
C[C@]1(C(=O)NC2CC2)c2ccccc2C(=O)N(Cc2cc(C(F)(F)F)cc(C(F)(F)F)c2)[C@H]1c1ccc(CO)cc1,1.86,1.11,-0.0326,0.657,1.31,0.998,1.73,0.539,0.772,-1.07 (inactive),0.46,-1.38 (inactive),0.501 (inactive),-0.825 (inactive),-1.25 (inactive),0.0956,0.225,0.372,0.329,-0.0874
O=C1O[C@H](c2ccccc2)[C@H](c2ccccc2)N2[C@H]1[C@@H](C(=O)Nc1nc3ccccc3s1)[C@]1(C(=O)Nc3ccc(C#CC4(O)CCCCCC4)cc31)[C@H]2c1ccc(OCCO)cc1,2,1.14,0.429,0.976,1.43,1.39,-2.27,1.05,0.921,-2.79 (inactive),0.248,-1.04 (inactive),-1.88 (inactive),-0.402 (inactive),0.858 (inactive),1.18,0.284,0.401,1.01,1.68
O=C1OCC=C[C@H]2OC34C=CCN(CCN5CCOCC5)C(=O)[C@H]3N(CCCO)C(=O)[C@@H]4[C@@H]12 (stereo not given in full),0.314,0.323,0.574,0.38,0.216,-0.344,-0.798,0.606,0.114,-0.206 (inactive),-0.418,-2.3 (inactive),-0.0222 (inactive),0.329 (inactive),1.5 (inactive),0.212,-0.128,0.267,0.156,1
